The list is not random: actives were taken first. Their share in the collection is about 22%.
Pf growth 48h = Primary qHTS for delayed death inhibitors of the malarial parasite plastid, 48 hour incubation; P. falciparum luciferase growth in erythrocytes, 48 h; Potency, µM (titrated, usually from 28.7 µM), most hits filed as inhibitors; 5.9% of 310,000 active; AID 504832, 2011
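Luciferase-expressing P. falciparum in infected erythrocytes (2% hematocrit, 0.1% parasitemia final) in RPMI 1640/0.5% Albumax were exposed to compound for 48 hours at 37 C, 5% CO2; growth read as luminescence.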
Pf growth 96h = Primary qHTS for delayed death inhibitors of the malarial parasite plastid, 96 hour incubation | P. falciparum luciferase reporter growth, 96 h | Potency, µM (titrated, usually from 28.7 µM), usual class: inhibitors | 6.9% of 320,000 active
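Luminescence readout: decreased luciferase signal marks inhibited growth of reporter-expressing P. falciparum in infected red cells (2% hematocrit, 0.05% parasitemia final), exposed to compound two generations (96 h, 37 C, 5% CO2).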
Cycloheximide cs = Cycloheximide Counterscreen for Small Molecule Inhibitors of Shiga Toxin; cell reporter, cycloheximide protein synthesis inhibition counterscreen; AID 2314, 2010; 12% of 300,000 active; max response, %; in the data active = max response mostly above about 13%, no sharp cut-off; inactive = mostly below about 14%; also: read at 38.3 µM for the half of the compounds with a filed dose
LmPK inh = qHTS Assay for Inhibitors of Leishmania Mexicana Pyruvate Kinase (LmPK); Potency, µM (top dose mostly 57.5 µM), hits mostly inhibitors; purified LmPK, Kinase-Glo ATP luminescence, 1 h; Q27686; 0.37% of 290,000 active
Target sequence (Q27686 whole entry, looked up): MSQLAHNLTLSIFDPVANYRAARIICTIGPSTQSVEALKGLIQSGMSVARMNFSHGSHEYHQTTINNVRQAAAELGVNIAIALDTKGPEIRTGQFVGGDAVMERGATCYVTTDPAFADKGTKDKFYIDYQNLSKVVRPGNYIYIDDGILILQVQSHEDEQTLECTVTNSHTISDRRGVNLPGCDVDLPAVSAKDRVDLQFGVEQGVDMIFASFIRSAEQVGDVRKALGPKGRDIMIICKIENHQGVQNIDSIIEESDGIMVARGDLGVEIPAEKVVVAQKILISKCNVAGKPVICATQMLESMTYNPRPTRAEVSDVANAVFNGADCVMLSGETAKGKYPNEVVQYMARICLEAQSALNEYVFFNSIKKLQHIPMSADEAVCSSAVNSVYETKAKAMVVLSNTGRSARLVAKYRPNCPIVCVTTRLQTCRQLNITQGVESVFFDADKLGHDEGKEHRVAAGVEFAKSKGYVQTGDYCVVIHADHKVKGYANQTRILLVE
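Purified LmPK (0.1 nM) converted ADP (0.1 mM) to ATP with PEP (0.5 mM) in imidazole buffer pH 7.2 with KCl and MgCl2, 1 h at room temperature. ATP was read by Kinase-Glo luminescence; data normalized to uninhibited and no-enzyme controls.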
Shiga toxin inh = A qHTS for Small Molecule Inhibitors of Shiga Toxin. Vero cells, Shiga toxin protein synthesis inhibition reporter. inhibition, % at 38.7 µM. 9.2% of 290,000 active. AID 2315, 2010; in the data active = inhibition mostly above about 28%, no sharp cut-off; inactive = mostly below about 43%
Hits are given with their value; – = inactive; ? = inconclusive; · = no result shown; + = active, no number; [ ] = dose if it differs, or a comment. Unless noted, calls follow the shape of the dose curve; as a rule, active = well fitted inhibition curve with a large enough effect; inconclusive = small, poorly fitted or top-dose-only effect, or another doubt; inactive = no such curve, though single readings can be large or run the other way.

SMILES	Pf growth 48h	Pf growth 96h	Cycloheximide cs	LmPK inh	Shiga toxin inh
CN(C(=O)Cn1cc([N+](=O)[O-])ccc1=O)C1CCCCC1	?	–	·	·	·
O=C(NCCC1CCCC1)C1CCC(=O)N(CCCN2CCCC2=O)C1 (stereo not given)	–	?	–	–	–
C/C(=N/N=C/c1ccccc1O)c1ccccc1O	–[0.00184 µM]	–	43	–	89
CN(C(=O)c1cccc(S(=O)(=O)N2CCCC2)c1)C1CCCCC1	–	–	·	·	·
CCOC(=O)C1(CCCc2ccccc2)CCN(C(=O)CCc2cnccn2)CC1	?	?	–	–	–
N/C(CSc1ccc(Cl)cc1)=N\NC(=O)c1ccncc1	–	–	–	–	–
CCCCC1(Br)C(=O)N(c2ccccc2)N(c2ccccc2)C1=O	?	–	·	·	·
CC(C)(C)c1nn(-c2ccccc2)c2[nH]c(=O)c(CNc3ccc4c(c3)OCCO4)cc12	·	?	16	–	–
O=S(=O)(c1cccc(-c2csc(-c3cccnc3)n2)c1)N1CCOCC1	?	?	–	–	–
COc1ccccc1N1CCN(C(=O)CCCn2nc(C)c([N+](=O)[O-])c2C)CC1	–	10.4µM	–	–	–
Cc1ccc(-c2cc(C(=O)Nc3ccccc3C)c3ccccc3n2)o1	?	?	–	–	–
COc1cccc(-n2nnnc2SCC(=O)Nc2nc3c(s2)CCCC3)c1	–	?	25	–	87
O=C(NC1CC1)c1ccc(-n2cccc2)cc1	–	–	62.2	–	–
CCCCSc1nnc(CSc2nc3nc(C)cc(C)n3n2)o1	·	?	–	–	–
COCCCn1c(=O)c2sccc2n(Cc2ccc(C)cc2)c1=O	–	–	–	–	–
c1ccc(-c2cc3c(N4CCOCC4)ncnc3s2)cc1	–	–	–	–	–
COC(=O)C1=C2SCC(=O)N2C(N)=C(C#N)C1	–	–	–	–	–
O=C(Nc1nnc(-c2ccncc2)o1)c1cccc(N2C(=O)CCC2=O)c1	–	–	–	–[11.5 µM]	–
CN1C(=O)C(c2nnc(Nc3cccc4ccccc34)s2)C2CC1(C)Oc1ccccc12 (stereo not given)	?	4.65µM	–	–	–
CC(=O)Nc1sc2c(c1C(c1ccccn1)N1CCN(C)CC1)CCCC2 (stereo not given)	–	?	–	–	–
COc1ccc(CN2CCCC(CO)(Cc3ccc(F)cc3)C2)cc1C (stereo not given)	15µM	?	–	–	–
CCOC(=O)N/N=C/c1cn(Cc2ccc(Cl)cc2)c2ccccc12	?	–	–	–	–
O=[N+]([O-])c1cccc(S(=O)(=O)c2ccc(NCCO)c([N+](=O)[O-])c2)c1	?	–	–	–	–
C=CC1=C2C=C(C3CC3)N(C3CCCC3)C=C2C(=O)C(C)(OC(=O)c2ccco2)C1=O (stereo not given)	·	·	·	–[11.5 µM]	·
O=C(Nc1ccc(Cl)c(Cl)c1)c1ccncc1	–	14.7µM	30.6	–	101.0
SMILES	Pf growth 48h	Pf growth 96h	Cycloheximide cs	LmPK inh	Shiga toxin inh
CC(C)(C)C(=O)N1CCc2cc(-c3csc(N)n3)ccc21	–	–	–	?	–
CCSc1nnc(NC(=O)c2ccc3c(c2)OCO3)s1	–	·	44.9	–	66.6
COc1cc(/C=C2\SC(=Nc3ccccc3)N(CCc3c[nH]c4ccccc34)C2=O)ccc1OC(C)C(=O)O (stereo not given)	10µM	5.2µM	–	–	–
COC(=O)CNC(c1ccccc1)c1cc(Br)ccc1NC(=O)OCc1ccccc1 (stereo not given)	?	?	–	–	–
Cc1cccc(N2CCN(C(=O)CCNS(=O)(=O)c3cccs3)CC2C)c1 (stereo not given)	–	–	15.6	–	65.5
CCCCc1ccc(NC(=O)CSc2nc(=O)n(CCN(CC)CC)c3c2CCCC3)cc1	11.7µM	2.08µM	·	·	·
CCC(C)[C@H]1CNCCN1CCc1cccc(F)c1 (stereo not given in full)	–	–	·	·	·
O=C(CNC(=O)c1cccs1)N=Nc1c(O)[nH]c2ccc([N+](=O)[O-])cc12	–	–	–	–	–
CCc1cccc(C)c1NC(=S)NCC(c1cccnc1)N1CCOCC1 (stereo not given)	–	–	–	–	–
COc1c(C(=O)NCCSC(C)(C)C)ccc2ccccc12	–	?	13	–	39
CC(=O)c1cccc(CN2CCC(C(=O)Nc3ccc(-c4cccc(C)c4)cc3)CC2)c1	4.1µM	–	–	–	–
COC(=O)CNC(c1ccccc1)c1cc(C)ccc1NS(=O)(=O)c1ccc(C)cc1 (stereo not given)	9.3µM	13µM	–	–	–
NC(=O)c1ccccc1N/C=C/C(=O)c1ccc(Cl)cc1	·	–	52	?	49
CCOC(=O)C1=C(C)Nc2nc(=S)[nH]n2C1c1ccc(Cl)cc1 (stereo not given)	–	–	–	?	–
COc1ccc(C2(C)NC(=O)N(CC(=O)Nc3ccc(Br)c(C)c3)C2=O)cc1OC (stereo not given)	–	–	–	–	–
COc1ccc(Cc2nc3ccc(C(=O)N(C)C(C)c4ccon4)cc3o2)cc1 (stereo not given)	–	–	40.7	–	49.2
CCOC(=O)c1[nH]c2ccc(OC)cc2c1N=CN(C)C	–	0.13µM	–	–	–
CCC(=O)NC(c1ccco1)c1cc(Cl)c2ccccc2c1O (stereo not given)	–	?	·	·	·
COc1cc(/C=N/NC(=O)c2cccnc2)ccc1OCC(=O)Nc1c(C)cc(C)cc1C	–	–	–	–	–
O=C(CC1CCCCC1)NC1CCCC1	–	·	19.0	–	–
O=C1CSC(c2cn(-c3ccccc3)nc2-c2ccc3c(c2)OCCO3)N1CCN1CCOCC1 (stereo not given)	8.28µM	–	–	–	–
CCC(C)c1ccccc1N1CC(C(=O)Nc2ccc(C)c(S(=O)(=O)N3CCOCC3)c2)CC1=O (stereo not given)	13.1µM	?	·	·	·
CC(C)C(=O)Nc1ccc(NC(=O)c2ccccn2)cn1	–	–	27	?	42
CCc1ccc(C2CC(c3ccc(C)cc3)Nc3nc(N)nn32)cc1 (stereo not given)	–	–	–	–	–
Cc1[nH]c2ccc(F)cc2c1CCN(Cc1ccncc1)C(=S)Nc1ccccc1	?	?	–	–[11.5 µM]	–
SMILES	Pf growth 48h	Pf growth 96h	Cycloheximide cs	LmPK inh	Shiga toxin inh
O=c1[nH]c(Nc2ccc3c(c2)OCCO3)nnc1Cc1ccc(Cl)cc1	?	–	–	–	–
Cc1cc2oc(=O)cc(-c3ccccc3)c2c(C)c1-c1ccc(C#N)cc1	·	·	–	·	–
Cc1ccccc1N1CC(C(=O)Nc2nnc(SCc3ccccn3)s2)CC1=O (stereo not given)	13µM	7.4µM	–	–	–
CC1CCN(CCCOc2ccc(Br)cc2Cl)CC1	–	–	22	–	29
CCOC(=O)[C@H]1[C@H]2COc3ccc(OC)cc3[C@@H]2N2C(=O)CN(Cc3ccc(Cl)cc3)C(=O)[C@@]12C	15µM	?	·	·	·
Cc1cccc(Nc2nnc(-c3ccc(N4CCOCC4)c([N+](=O)[O-])c3)c3ccccc23)c1	11.7µM	?	–	–	–
CCOC(=O)C1(Cc2cccc(Cl)c2)CCCN(CCO)C1 (stereo not given)	?	?	–	–	–
N#Cc1c(-n2cccc2/C=N/O)sc2c1CCCC2	–	15µM	–	–	–
O=C(NCCN1CCCC1=O)C1CCC(=O)N(CCc2cccc(F)c2)C1 (stereo not given)	–	13.1µM	–	–	–
O=C(NCCS(=O)(=O)c1ccc(Br)cc1)c1ccc(Cl)cc1Cl	–	–	–	–	–

Bioassay records: PubChem, National Center for Advancing Translational Sciences (NCATS)
